Shown are actives, neighbours in structure and some others; about 4.7% of the full set was active somewhere.
TRHR PAM – TRH receptor (human) allosteric enhancement. P34981. TRHR cells, fluo-8 calcium fluorescence, EC20 TRH enhancement. enhancement, % at 2 µM. 360,000 tested, 0.66% active. AID 493056; in the data active means enhancement above about 30%; further: 0% is about no effect
Target sequence (P34981 whole entry, looked up): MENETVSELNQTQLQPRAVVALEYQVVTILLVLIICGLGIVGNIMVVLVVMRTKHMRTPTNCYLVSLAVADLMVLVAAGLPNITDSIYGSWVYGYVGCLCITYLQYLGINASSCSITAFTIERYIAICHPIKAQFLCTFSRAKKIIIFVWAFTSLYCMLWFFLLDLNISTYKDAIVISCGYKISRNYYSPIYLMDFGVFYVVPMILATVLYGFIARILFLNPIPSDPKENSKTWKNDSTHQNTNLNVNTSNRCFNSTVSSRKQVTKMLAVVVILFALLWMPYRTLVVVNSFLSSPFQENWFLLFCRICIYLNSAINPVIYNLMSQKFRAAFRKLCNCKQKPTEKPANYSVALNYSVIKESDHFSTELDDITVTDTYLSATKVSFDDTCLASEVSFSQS
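TRHR-expressing cells loaded with fluo-8 calcium dye were read kinetically (ex 480/em 530) during compound addition, then stimulated with an EC20 of TRH (10 nM final). Enhancement of the Gq-mediated intracellular calcium response was scored.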
TRHR agonist – TRH receptor (human) agonism; activation, % at 2 µM; AID 493084; TRHR cells, calcium flux fluo-8, FDSS agonist mode; 360,000 tested, 0.18% active; P34981; further: 0% is about no effect
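Read-out: compound-evoked intracellular calcium rise in TRHR cells, fluo-8 dye, kinetic FDSS fluorescence at 1 s/cycle following a 10-cycle baseline. Cells cultured overnight before dye loading (30 min–1.5 h, RT).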
D1 agonist – activates the human D1 dopamine receptor | P21728 | HEK293 T-REx D1 cells, calcium flux, agonist mode | activation, % at 2 µM | 360,000 tested, 1% active; further: 0% is about no effect
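Agonism was scored from calcium flux recorded over 180 s (1 read/s) after pintool compound addition, following a 10-cycle baseline. Cells were inducible force-coupled HEK293 TREx D1, plated overnight at 30 C and loaded with no-wash calcium dye.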
D1 PAM – human D1 dopamine receptor positive modulation | P21728 | HEK293 TREx D1 cells, calcium flux, dopamine EC20 potentiation | potentiation, % at 10 µM | 360,000 tested, 0.036% active | AID 504651; in the data active means potentiation above about 30%; further: 0% is about no effect
D1 antagonist – human D1 dopamine receptor antagonism; 360,000 tested, 3.2% active; HEK293 TREx D1 cells, calcium flux, dopamine EC80; stronger effect = lower value; activity change, negative = inhibition, % at 10 µM; AID 504652; P21728; in the data active means activity change below about -30%; further: on the % scale 0 is the no-effect control and ±100 the full control effect
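Kinetic fluorescence of a calcium dye serves as the read-out. D1-expressing Hek293 Trex cells, induced overnight at 30 C, are exposed to compound for 180 s before an EC80 dopamine addition, then read 180 s further.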
An asterisk follows results filed as active. Unless noted, no stated cut-off is given here; in the data, active means activation above about 30%; inactive means the rest.

Screening COc1cccc(/C=C/C(=O)OCC(=O)Nc2ccccc2Sc2ccccc2)c1 returned TRHR PAM 4, TRHR agonist 3, D1 agonist 25, D1 PAM 0 and D1 antagonist -4.
Screening COc1ccc(CCN2CCC(CNC(=O)c3cnn(-c4cccc(Cl)c4)c3C3CCN(C(=O)OC(C)(C)C)CC3)CC2)cc1 returned TRHR PAM 18, TRHR agonist 2, D1 agonist 30, D1 PAM 3 and D1 antagonist -2.
Cc1cc(C)cc(C(=O)Nc2c3c(nn2-c2ccccc2C)CS(=O)(=O)C3)c1 was read as TRHR PAM 2, TRHR agonist -1, D1 agonist -4, D1 PAM 2 and D1 antagonist 22.
CCOC(=O)N1CCC(NS(=O)(=O)c2cc(Br)cnc2N)CC1 was read as TRHR PAM 10, TRHR agonist 0, D1 agonist 2, D1 PAM -8 and D1 antagonist -30*.
For Cc1ccc2nc(N3CCN(C(=O)C4COc5ccccc5O4)CC3)sc2c1 (stereo unspecified) the results were TRHR PAM -4, TRHR agonist 0, D1 agonist -4 and D1 PAM -1.
`Cc1noc(C)c1S(=O)(=O)N1CCN(c2ccccc2)CC1` gave TRHR PAM 13, TRHR agonist 0, D1 agonist 0 and D1 antagonist -63*.
Screening COc1ccc(CCN2CC(C(=O)NCc3cnn(C(C)C)c3)CCC2=O)cc1 (stereo unspecified) returned TRHR PAM 1, TRHR agonist 0, D1 agonist 4, D1 PAM -6 and D1 antagonist -3.
Screening COc1ccc(C(=O)NCC(c2ccc(N(C)C)cc2)N2CCCC2)c(OC)c1 (stereo unspecified) returned TRHR PAM 6, TRHR agonist -1, D1 agonist -1, D1 PAM 2 and D1 antagonist -8.
For COc1ccc(CCNC(=O)CSc2cn(Cc3cccc(C)c3)c3ccccc23)cc1OC the results were TRHR PAM -4, TRHR agonist 1, D1 agonist 34*, D1 PAM 1 and D1 antagonist 10.
`Cc1ccc(S(=O)(=O)c2cnc(SCC(=O)Nc3ccccc3C(F)(F)F)[nH]c2=O)cc1C` gave TRHR PAM 2, TRHR agonist 0, D1 agonist 0, D1 PAM 1 and D1 antagonist 12.
Cc1ccc(NC(=O)Cn2c(=O)n(CCC(=O)NCc3ccccc3Cl)c(=O)c3ccccc32)c(C)c1 was read as TRHR PAM -6, TRHR agonist 1, D1 agonist -1, D1 PAM -1 and D1 antagonist 5.
CCOC(=O)c1cc(-c2ccc(F)cc2)n(CCC(=O)Nc2nc3cc(C)c(C)cc3s2)c1C was read as TRHR PAM 4, TRHR agonist 0, D1 agonist 1, D1 PAM 0 and D1 antagonist 5.
Screening c1ccc(-c2ccccc2OCCCN2CCCCC2)cc1 returned TRHR PAM 5, TRHR agonist 1, D1 agonist 15, D1 PAM -3 and D1 antagonist -54*.
CCc1sc(C(=O)NCCc2ccc(S(N)(=O)=O)cc2)cc1C was read as TRHR PAM 13, TRHR agonist -1, D1 agonist 3, D1 PAM -8 and D1 antagonist 4.
COc1ccccc1/C=C/CN1CCC(n2nccc2NC(=O)CCc2ccccc2)CC1 was read as TRHR PAM 7, TRHR agonist 1, D1 agonist 31*, D1 PAM -8 and D1 antagonist -12.
For Cn1cnc(C(=O)N2CCN(C(=O)OC(C)(C)C)CC2)c1C(=O)N1CCN(C(=O)OC(C)(C)C)CC1 the results were TRHR PAM 17, TRHR agonist 0, D1 agonist 3, D1 PAM 0 and D1 antagonist 0.
For COc1cc(C2C3=C(CC(C)(C)CC3=O)Nc3ccccc3N2C(C)=O)cc(OC)c1OC (stereo unspecified) the results were TRHR PAM -2, TRHR agonist 1, D1 agonist 3, D1 PAM -5 and D1 antagonist -32*.
`Cc1nnc(-c2ccccc2)c(=O)n1/N=C/c1c(O)ccc2ccccc12` gave TRHR PAM 9, TRHR agonist -1, D1 agonist 113*, D1 PAM -5 and D1 antagonist -24.
For CCCNc1c(F)c(F)c2c(C)c3ccccc3nc2c1F the results were TRHR PAM 9, TRHR agonist 34*, D1 agonist 41*, D1 PAM -6 and D1 antagonist 4.
For COc1ccc(CCNC(=O)c2ccc(Cl)c(S(=O)(=O)N3CCCCCC3)c2)cc1 the results were TRHR PAM 2, TRHR agonist 1, D1 agonist 12, D1 PAM -3 and D1 antagonist 4.
Cc1ccccc1NS(=O)(=O)c1ccc(C(=O)N2CCC2)cc1 was read as TRHR PAM 14, TRHR agonist 0, D1 agonist -1, D1 PAM 5 and D1 antagonist -63*.
`CCc1nn(CC(=O)NCCN2CCN(C)CC2)c(=O)c2cc3occc3n12` gave TRHR PAM 3, TRHR agonist -1, D1 agonist 3, D1 PAM 3 and D1 antagonist -14.
`CN(C)CCNC(=O)c1ccc2c(c1)NC(=O)c1ccccc1S2` gave TRHR PAM 9, TRHR agonist -1, D1 agonist 7, D1 PAM 0 and D1 antagonist 14.
Screening Cc1ccc(S(=O)(=O)Nc2ccc3c(c2)CCCN3C(=O)c2cccs2)cc1 returned TRHR PAM 0, TRHR agonist -2, D1 agonist 11, D1 PAM 0 and D1 antagonist -17.
Screening COc1ccc(C(=O)OCc2cc(=O)n3c(C)csc3n2)cc1F returned TRHR PAM 2, TRHR agonist 1, D1 agonist 5, D1 PAM -8 and D1 antagonist -12.
For COC(=O)c1ccc(N2CCN(S(=O)(=O)c3ccc(Br)cc3)CC2)c([N+](=O)[O-])c1 the results were TRHR PAM 2, TRHR agonist 0, D1 agonist 7, D1 PAM -2 and D1 antagonist -33*.
`CCOc1ccc(CCNC(=O)CCCc2nnc3n(CC(C)C)c(=O)c4sccc4n23)cc1` gave TRHR PAM 1, TRHR agonist 0, D1 agonist 2, D1 PAM -4 and D1 antagonist -4.
Screening CCC(=O)N1c2ccc(S(=O)(=O)NCCc3ccc(C)cc3)cc2CC1C (stereo unspecified) returned TRHR PAM -6, TRHR agonist 0, D1 agonist 11, D1 PAM -7 and D1 antagonist -26.
`COCCCNc1c2c3c(cccc3[nH]c1=O)C(=O)c1ccccc1-2` gave TRHR PAM 17, TRHR agonist 0, D1 agonist 809* and D1 antagonist -53*.
Screening CC(NC(=O)c1ccco1)C(=O)N1CCN(c2ccccc2)CC1 (stereo unspecified) returned TRHR PAM -3, TRHR agonist 1, D1 agonist 0, D1 PAM -2 and D1 antagonist -29.
`CC1CCN(c2ccc3nnc(CCC(=O)Nc4ccc(F)c(F)c4)n3n2)CC1` gave TRHR PAM -5, TRHR agonist -1, D1 agonist 1, D1 PAM -8 and D1 antagonist -30*.

Bioassay records: PubChem BioAssay, National Center for Advancing Translational Sciences (NCATS)
